Screening results as filed in PubChem BioAssay.
Six1-Eya2 blk: Six1/Eya2 interaction inhibition; Q15475+O00167; AlphaScreen GST-Six1/His-Eya2 binding, biochemical; stronger effect = lower value; activity change, % (test concentration not listed); 360,000 compounds, 0.56% hits; in the data active means activity change below about -65%; inconclusive means mostly about -30% to -63%; further: on the % scale 0 is the no-effect control and ±100 the full control effect
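AlphaScreen with GST-Six1 and His-Eya2 (5X mix: 250 nM and 500 nM), glutathione donor and nickel acceptor beads; buffer 50 mM Tris pH 8.0, 300 mM NaCl, 1 mM TCEP; 1 h at 37 C in the dark.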
JMJD2A Tudor: inhibitors of human JMJD2A Tudor domain | O75164 | AlphaScreen JMJD2A-Tudor / H3K4me3 peptide binding | Potency, µM (doses to about 114 µM), for the others: top-dose activity change, negative = inhibition, actives largely listed as inhibitors | 390,000 compounds, 4.4% hits; further: potency means the concentration at half of the fitted maximal effect; on the % scale 0 is the no-effect control and ±100 the full control effect; nearly all actives have a fitted effect of over 50% in size
BAZ2B block: inhibitors of human BAZ2B bromodomain; Q9UIF8; 360,000 compounds, 4.4% hits; Potency, µM (top dose mostly 114 µM), for inactives: top-dose activity change, negative = inhibition, usual class: inhibitors; AlphaScreen BAZ2B-H3K14Ac peptide displacement; further: potency means the concentration at half of the fitted maximal effect; on the % scale 0 is the no-effect control and ±100 the full control effect; nearly all actives have a fitted effect of over 60% in size
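Complex of BAZ2B and biotin-H3K14Ac (50 nM apiece) forms over 30 min at RT, then faces library compounds up to 110 uM for another 30 min; AlphaScreen beads added, 20 min dark incubation, luminescence read.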
CtBP-E1A blk: blocks the CtBP interaction with E1A; AlphaScreen GST-E1A/His-CtBP binding, 1536-well; stronger effect = lower value; activity change, % (concentration not given with the values); 340,000 compounds, 0.49% hits; in the data active means activity change below about -65%; inconclusive means mostly about -30% to -63%; further: on the % scale 0 is the no-effect control and ±100 the full control effect
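Protein mix (5X: 125 nM each GST-E1A, His-CtBP) was incubated with pinned compound 2 h at 37 deg C in dark, in 50 mM Tris pH 8.0 buffer with 300 mM NaCl. Glutathione donor and nickel acceptor beads followed; AlphaScreen signal read after 1 h.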
HP1b chromo inh: blocks HP1-beta chromodomain binding to methylated histone tails. 390,000 compounds, 0.56% hits. P83916. Potency, µM (top dose mostly 114 µM), for inactives: at the highest dose activity change, negative = inhibition, hits mostly inhibitors. AID 540317. AlphaScreen HP1-beta / biotin-H3K9me3 peptide binding; further: potency means the concentration at half of the fitted maximal effect; nearly all actives have a fitted effect of over 70% in size
Target sequence (P83916 whole entry, looked up): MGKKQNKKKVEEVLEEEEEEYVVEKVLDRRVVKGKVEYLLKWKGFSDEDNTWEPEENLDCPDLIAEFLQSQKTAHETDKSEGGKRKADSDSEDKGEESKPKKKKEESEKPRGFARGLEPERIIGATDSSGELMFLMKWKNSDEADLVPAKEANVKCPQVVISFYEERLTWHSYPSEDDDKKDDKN
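Compound inhibition of the preformed complex between 50 nM HP1-beta and 50 nM biotinylated H3K9me3 peptide was read by AlphaScreen. Buffer was PBS pH 7.4 with 0.01% Tween-20. Incubations ran 30 min at room temperature, with 10 ug/mL donor/acceptor beads.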
G9a inh: blocks human histone lysine methyltransferase G9a; Q96KQ7; AID 504332; G9a H3K9 monomethylation, AlphaScreen, 2 h; 350,000 compounds, 8.8% hits; Potency, µM (doses to about 102 µM), inactives show at the highest dose activity, negative = inhibition, actives largely listed as inhibitors; further: potency means the concentration at half of the fitted maximal effect; on the % scale 0 is the no-effect control and ±100 the full control effect; nearly all actives have a fitted effect of over 75% in size
Target sequence (Q96KQ7 913-1193 limits assumed): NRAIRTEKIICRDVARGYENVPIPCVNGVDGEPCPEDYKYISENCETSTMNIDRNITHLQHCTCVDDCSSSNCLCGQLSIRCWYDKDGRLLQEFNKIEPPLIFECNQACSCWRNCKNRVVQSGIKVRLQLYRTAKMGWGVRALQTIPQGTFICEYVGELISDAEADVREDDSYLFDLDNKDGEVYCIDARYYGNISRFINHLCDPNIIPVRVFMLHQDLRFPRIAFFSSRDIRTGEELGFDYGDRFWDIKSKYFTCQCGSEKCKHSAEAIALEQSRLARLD
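G9a (20 nM) was preincubated 15 min with compound, then reacted 2 h at room temperature with 500 nM biotin-H3K9 peptide and 20 µM SAM. Monomethyl-H3K9 detected by AlphaScreen using anti-H3K9me1 antibody.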
An asterisk follows results filed as active; ? = inconclusive; · = no result shown; [ ] = dose if it differs, or a comment. Only some compounds are listed: those with a hit (about 10% of all), similar ones and a draw of the others. Unless noted, the call rests on the fitted dose curve; in most records, active means well fitted inhibition curve with a large enough effect; inconclusive means small, poorly fitted or top-dose-only effect; inactive means no such curve, though single readings can be large or run the other way.

SMILES	Six1-Eya2 blk	JMJD2A Tudor	BAZ2B block	CtBP-E1A blk	HP1b chromo inh	G9a inh
Cn1c(=O)c2c(SCC(=O)Nc3ccc(F)cc3F)nc(C3CCCC3)nc2n(C)c1=O	·	-13%	-10%	·	17%[57 µM]	13%[59 µM]
COc1ccc(C2C(C(=O)c3sc(C)nc3C)=C(O)C(=O)N2CCN(C)C)cc1 (configuration not stated)	3	15%	11%	0	29%	-7%[12.7 µM]
COC(=O)C(NNc1ccccc1)(NC(=O)c1cccc(F)c1)C(F)(F)F (configuration not stated)	-2	-11%	?	-6	35%	2.2µM*
CCC(=O)Nc1ccc(NC(=S)NC(=O)/C=C/c2ccco2)cc1	-9	?	-31%	2	-9%	-9%[0.501 µM]
Cc1ccc2nc(CCl)[n+]([O-])c(-c3ccccc3)c2c1	-1	18µM*	-32%	12	9%	?
Cc1cc(C)n(C(C)CC(=O)Nc2ccc(C)c(N(C)C)c2)n1 (configuration not stated)	·	-26%	-21%	·	43%	5%[59 µM]
Cc1ccc(OCC(=O)NCCCNC(=O)c2ccncc2)cc1	9	-18%	10%	3	-4%	32µM*
Cc1ccc(CNC(=O)c2ccc(S(=O)(=O)N3CCCCC3)cc2)cc1	2	-21%	5%	5	22%	-6%
Cc1nc(N=Nc2ccc(C(=O)O)cc2)c(COP(=O)(O)O)c(C=O)c1O	·	·	·	·	·	40µM*
COc1ccc2c(C)c(CC(=O)NCc3ccccc3Cl)c(=O)oc2c1OC	·	-13%	-15%	·	25%	-32%[59 µM]
COc1ccc(NC2=C(NCCO)C(=O)c3ccccc3C2=O)cc1	-28	?	22µM*	-23	16µM*	14µM*
COc1ccc(CCNC(=O)Cn2c(-c3ccc(F)cc3)cc(C(C)=O)c2C)cc1OC	·	-13%	-3%	·	11%	8%[59 µM]
COC(=O)c1cc(-c2cccs2)nn1-c1ccccc1	2	-9%	1%	4	50%	2%
O=c1c2cc(Br)ccc2[nH]c(=S)n1Cc1cccnc1	14	-12%	0%	10	45%	9%
O=C1c2ccccc2C(=O)N1CCSc1ncn[nH]1	-16	-2%	49%	10	42%	-9%[59 µM]
CCOC(=O)c1scc(-c2ccc(C)cc2)c1S(=O)(=O)Nc1cc(Cl)ccc1OC	·	-24%	-39%	·	11%	-40%[59 µM]
O=C(NCC1COc2ccccc2O1)c1cc(S(=O)(=O)N2CCOCC2)c(Cl)cc1Cl (configuration not stated)	5	-18%	16%	-13	19%	32µM*
CC(=O)NCCc1ccc(O)c(O)c1	·	·	·	·	·	2µM*
COc1ccc(Oc2ncc3nc(C)c(=O)n(C4CC4)c3n2)cc1	·	·	·	·	·	1%[12.7 µM]
O=C(O)c1ccc(N/N=C/c2ccc(OC(=O)c3cccc(Cl)c3)cc2)cc1	-8	-19%[11.4 µM]	50µM*	1	?	2%[12.7 µM]
Cc1onc(-c2c(F)cccc2Cl)c1C(=O)NC(=S)Nc1c(C)n(C)n(-c2ccccc2)c1=O	-5	-14%	?	0	23%	32µM*
CCc1ccc(-n2nc3cc(C)c(N)cc3n2)cc1	8	89µM*	32µM*	·	-2%	1.1µM*
O=C(CNC(=O)c1ccccc1)N[C@@H](C(=O)Nc1cc(C(F)(F)F)ccc1Cl)c1ccccc1	·	-18%	·	·	·	·
Cc1cccc(OCC(=O)OCc2cc(=O)n3nc(C4CC4)sc3n2)c1	·	-13%	-22%	·	69%	6%[59 µM]
Cc1cc(C(=O)N/N=C2\CC(=O)c3ccccc32)c(C)n1-c1ccc(F)cc1	-13	-4%[11.4 µM]	40µM*	-19	28%	50µM*
SMILES	Six1-Eya2 blk	JMJD2A Tudor	BAZ2B block	CtBP-E1A blk	HP1b chromo inh	G9a inh
Cc1cc2c(cc1C)NC(CC(=O)Nc1cccc(C)c1C)C(=O)N2 (configuration not stated)	·	-7%	-2%	·	32%	5%[59 µM]
CC(C)C(=O)Nc1nnc(Cc2c[nH]c3ccccc23)s1	-3	-14%	-16%	-11	23%	15%
CCOc1ccc(NC(=O)CN(C)Cc2cc(=O)n3c(-c4ccccc4)csc3n2)cc1OCC	2	-26%	?	0	6%	50µM*
CC[n+]1c(/C=C/c2c[nH]c3ccccc23)ccc2cc(C)ccc21	16	?	?	?	-19%	35µM*
S=c1nc(-c2sccc2OCc2ccc(Cl)cc2Cl)[nH][nH]1	-6	-8%[11.4 µM]	?	·	-14%	45µM*
COc1ccccc1-n1c(=S)sc2c(=O)n(Cc3ccco3)c(SC)nc21	-30	?	-38%	?	-34%	13µM*
Cc1csc2nc(COC(=O)CNC(=O)c3ccc(F)cc3)cc(=O)n12	·	-15%	0%	·	-8%	18%[59 µM]
Cc1c(C(=O)O)cccc1-n1c(C)cc(C=O)c1C	-14	50µM*	?	0	1%	45µM*
CSc1nnc(CNC(=O)c2ccccc2)n1-c1cccc(C)c1	-15	-3%	3%	4	32%	18%[59 µM]
CCC1CN(S(=O)(=O)c2cc(-c3cc(C)no3)ccc2C)c2cc(Cl)ccc2O1 (configuration not stated)	·	3%	4%	·	48%	7%[59 µM]
Oc1ccc(Cl)cc1C1=NNC(c2cccs2)C1 (configuration not stated)	-6	-33%[11.4 µM]	-38%	-5	-11%	50µM*
CN(C)c1ccc(CN(C(=O)COc2ccc(Br)cc2)C2CCS(=O)(=O)C2)cc1 (configuration not stated)	-30	40µM*	45µM*	-19	-29%	50µM*
Cn1c(=O)c2c(nc(NNC(=O)C(F)(F)F)n2C)n(C)c1=O	-2	?	?	10	37%	6.3µM*
O=C(/C=C/c1ccco1)NC(=S)NNC(=O)c1ccco1	-9	-21%	2%	9	-4%	11µM*
CCCC(=O)Nc1ccc2c(c1)nc(CN1CCN(C(C)=O)CC1)n2C	-1	10%	1%[57.1 µM]	-6	29%	50µM*
CCOc1cc(CNC(=O)c2ccccc2NC(=O)c2nsc3ccccc23)ccc1OC	·	-15%	?	·	2%[57 µM]	-11%[59 µM]
NNC(=O)c1sc2cc(C(F)(F)F)cnc2c1-c1ccccn1	-4	-9%[11.4 µM]	?	·	32%	5.6µM*
Cc1ccc(OCC(=O)N(Cc2cccs2)C2CCS(=O)(=O)C2)cc1 (configuration not stated)	10	8%	-9%	5	22%	1%
CCOC(=O)c1ccc(NC(=S)N(CCCN2CCN(CC)CC2)Cc2ccco2)cc1	1	-29%	-13%	5	-3%	-40%
Cc1ccc(CNC(=O)C2CCN(c3ncnc4c3nc3n4CCCCC3)CC2)cc1	·	3%	6%	·	29%	5%[59 µM]
COc1cc(NC(=S)NC(=O)c2ccccc2F)ccc1NC(=O)c1ccco1	2	?	1%	3	?	7.9µM*
CCCN1CNc2c(c(=O)[nH]c(=O)n2CCc2ccc(OC)c(OC)c2)C1	·	-12%	·	·	20%	·
CCCCc1nn2c(=O)cc(COC(=O)c3ccc(NC(=O)c4ccccc4Cl)cc3)nc2s1	·	-28%	-13%	·	17%	0%[59 µM]
CCC(C(=O)Nc1cc(-c2cn3cccnc3n2)ccc1C)c1ccccc1 (configuration not stated)	·	22µM*	3%	·	29%[57 µM]	8%[59 µM]
O=C(CSc1nc2ccccc2[nH]1)N=Nc1c(O)[nH]c2ccccc12	-14	-28%	-30%	-23	3%	45µM*
NC(=O)C(OC(=O)CNC(=O)C1CCCCC1)c1ccccc1 (configuration not stated)	·	-2%[57.1 µM]	·	·	28%[57 µM]	·
CCOC(=O)c1cc(NC(=O)c2ccc(C)cc2)c(=O)n2c1oc1ccc(Cl)cc12	·	6%	3%	·	82%	12%[59 µM]
